Test results taken from PubChem BioAssay AID803 (The Scripps Research Institute Molecular Screening Center, 2007).
About 680 (0.49%) of roughly 140,000 compounds were called active. The sample as a whole holds a higher share of actives than the screen did. A number with no mark means an inactive call. Rule as the data show it: active = activation above about 5% (passing the limit was not always enough); inactive = the rest.

Molecular target: Galanin receptor type 2 (Homo sapiens) (UniProt O43603)
Sequence (O43603 whole entry, looked up): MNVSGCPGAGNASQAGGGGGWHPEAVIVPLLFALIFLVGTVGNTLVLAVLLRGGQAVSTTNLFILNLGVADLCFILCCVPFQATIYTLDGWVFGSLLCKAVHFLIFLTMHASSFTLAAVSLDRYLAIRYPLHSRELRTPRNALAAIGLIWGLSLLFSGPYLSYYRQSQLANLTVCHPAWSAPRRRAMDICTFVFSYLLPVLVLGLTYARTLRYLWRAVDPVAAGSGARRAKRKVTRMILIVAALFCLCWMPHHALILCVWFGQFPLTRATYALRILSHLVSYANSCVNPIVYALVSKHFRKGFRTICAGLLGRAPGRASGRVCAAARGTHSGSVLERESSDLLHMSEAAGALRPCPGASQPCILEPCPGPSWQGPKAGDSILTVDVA
Test: GALR2 receptor agonists, primary screen, cell-based (AID 803);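 also: 0% = vehicle buffer wells and 100% = reference agonist at full effect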
Details: GALR2-expressing cells, agonist activation read-out; at 5.6 µM; stronger effect = higher value

| SMILES | activation |
| --- | --- |
| Cn1c(=N)n(CC(O)c2ccccc2)c2ccccc21 (configuration not stated) | -3.54% |
| CCn1c(SCc2ccc(C)cc2)nnc1-c1nn(-c2ccccc2)ccc1=O | -0.25% |
| O=C(CSc1ncnc2scc(-c3ccccc3)c12)NCc1ccc2c(c1)OCO2 | -1.28% |
| N#Cc1c(NC(=O)c2ccc(N3CCOCC3)c([N+](=O)[O-])c2)sc2c1CCCC2 | -1.06% |
| CCO/N=C(/C)c1c(O)cc(-c2ccccc2)n(-c2ccccc2)c1=O | 0.26% |
| O=C(N/N=C/c1ccc(O)cc1)/C(=C/c1ccc([N+](=O)[O-])cc1)NC(=O)c1ccccc1 | -1.29% |
| O=C(COC(=O)CCCNC(=O)c1ccc(Cl)cc1)Nc1cc(Cl)ccc1Cl | -0.66% |
| CCOC(=O)Cc1csc(NC(=O)C(C)(C)C)n1 | 6.79% (active) |
| Cc1cccc2cc(CN(Cc3ccc4c(c3)OCO4)Cc3nnnn3C3CCCC3)c(=O)[nH]c12 | 5.7% (active) |
| Fc1ccc(N2N=C(c3cccs3)CC2c2ccco2)c(F)c1 (configuration not stated) | 10.4% |
| CN(c1ccccc1)c1nc(N)c([N+](=O)[O-])c(NCc2ccco2)n1 | 1.08% |
| CSc1nc(C)cc(SC(C(C)=O)C(=O)Nc2ccccc2)n1 (configuration not stated) | -0.36% |
| COc1ccc(C2CC(c3ccccc3)=NN2C(=O)c2ccc(Cl)c([N+](=O)[O-])c2)cc1 (configuration not stated) | 4.95% (active) |
| Cc1cccn2c(=O)c3cc(C(=O)N4COCC4(C)C)n(C)c3nc12 | 0.31% |
| Cc1ccc2sc(NNC(=O)c3ccc4c(c3)OCCO4)nc2c1C | -2.21% |
| CC(C)NC(=O)C(=O)NCCCOC(C)C | -1.05% |
| NNC(=O)c1ccc(Cl)cc1Cl | 0.25% |
| COc1cccc(/C=N/NC(=O)CNC(=O)c2ccc(S(=O)(=O)N3CCOCC3)cc2)c1OC | -1.42% |
| Cc1nn(-c2ccccc2)c(NC(=O)c2cccs2)c(-c2ccc(Cl)cc2)c1=O | -0.28% |
| COc1ccc(C(=O)Cn2nnc(-c3ccc(N4CCOCC4)cc3)n2)cc1OC | -0.59% |
| CC(=O)N(Cc1cccs1)C1CCOC(C)(C)C1 (configuration not stated) | 36.2% (active) |
| c1ccc2c(c1)CSc1sccc1C2=C1CCNCC1 | -2.25% |
| CNC(=S)N/N=C/c1cn(Cc2ccc(C)cc2)c2ccccc12 | -1.46% |

| SMILES | activation |
| --- | --- |
| COc1cc(/C=N/n2c(C)n[nH]c2=S)ccc1OCc1ccccc1 | 1.11% |
| O=C(CN1C2=NCCN2c2ccccc21)c1cccs1 | 0.13% |
| CC(C)C(=O)Nc1cccc(NC(=O)c2ccc([N+](=O)[O-])cc2Cl)c1 | 7.57% (active) |
| Cc1noc(/C=C/c2ccco2)c1S(=O)(=O)N1CCC(C(=O)Nc2ccc(Cl)cn2)CC1 | -1.28% |
| COc1cc(NC(=S)NNC(=O)CC(C)C)c(OC)cc1Cl | -0.97% |
| COc1ccc(C2CC(c3cccs3)=NN2C(=O)COC(=O)c2cc3ccccc3cc2O)cc1OC (configuration not stated) | 0.22% |
| Cn1ncc2c(NNC(=O)Cc3cccc4ccccc34)ncnc21 | 0.28% |
| CCC1C(=O)c2ccccc2N(C)C1=O (configuration not stated) | -2.42% |
| O=C(Nc1ccccc1)/C(=C/c1ccc([N+](=O)[O-])cc1)NC(=O)c1ccccc1 | 5.48% (active) |
| CCOc1cc(NC(=O)c2cnccn2)c(OCC)cc1NC(=O)c1ccc(C)cc1 | 22.8% (active) |
| COC(=O)c1ccc(NC(=O)C(C)N2C(=O)c3ccccc3C2=O)cc1 (configuration not stated) | 8.37% (active) |
| COC(=O)C1=CN(C)C=C(C(=O)OC)C1c1ccc(Cl)cc1Cl | 7.44% (active) |
| CC12CN3CC(C)(CN(C1)C3c1ccc(Cl)cc1Cl)C2=O (configuration not stated) | -0.09% |
| C=CCn1c(N)c(C(=O)OCC(C)C)c2nc3ccccc3nc21 | -3.82% |
| CCCc1cc(=O)[nH]c(SCC(=O)N2CCN(S(=O)(=O)c3ccc(C)cc3C)CC2)n1 | 2.71% |
| Cc1nc2nc(SCC(=O)NCc3ccco3)nn2c(C)c1Cc1ccccc1 | 0.05% |
| CCOc1ccccc1N(CC(=O)Nc1ccccc1C(=O)OC)S(C)(=O)=O | -0.26% |
| CC(=O)NNC1=Nc2ccccc2N(C)C(C)C1 (configuration not stated) | -1.09% |
| CCCn1c(=O)c2c(C(F)(F)F)cc(-c3cccs3)nc2n(CCC)c1=O | 6.87% (active) |
| CNC(=S)N/N=C/c1ccc(OCc2ccccc2)c(Br)c1 | 7.44% (active) |
| O=C(NCCc1ccccc1)/C(=C\c1ccc([N+](=O)[O-])cc1)NC(=O)c1ccccc1 | -1.62% |
| OC(COc1cccc(OCC(O)CN2CCCC2)c1)CN1CCCC1 (configuration not stated) | -0.12% |
| COC(=O)c1ccc(NC(=O)Nc2ccc(C)cc2)cc1 | -1.78% |

| SMILES | activation |
| --- | --- |
| COc1ccccc1N1N=C(c2cccs2)CC1c1ccccc1 (configuration not stated) | 13.1% (active) |
| N=C(N)SCc1cccc2ccccc12 | -1.3% |
| O=C(Nc1ccccc1F)c1ccccc1-c1ccc(C(F)(F)F)cc1 | -0.53% |
| CN(C(=O)CSc1nnc(-c2n[nH]c3ccccc23)o1)c1ccccc1 | 0.05% |
| Cn1c(=O)c2c(nc(N3CCCCCC3)n2CC(=O)c2ccc(Br)cc2)n(C)c1=O | -0.03% |
| CCOC(=O)Cc1csc(NC(NC(=O)OCC)(C(F)(F)F)C(F)(F)F)n1 | -2.02% |
| CCCCN1C(=O)c2ccc(C(=O)Nc3ccc(S(=O)(=O)N(C)C)cc3)cc2C1=O | -1.35% |
| COc1ccc(C(=O)OCC(=O)NC(=O)CCSc2ccccc2)cc1 | -1.93% |
| COc1ccc(Cl)cc1C(=O)NCc1cn(C)nc1C | -0.07% |
| Cn1nccc1CNC(=O)c1ccnn1C | -2.14% |
| C=CCn1c(P(C)(=O)O)nc2ccccc21 | -0.16% |
| CCCCOc1ccc(C(=O)NN2CCN(C)CC2)cc1 | 0.08% |
| CC(C)(C)c1ccc(C(=O)CSc2ncn[nH]2)cc1 | -1.49% |
| COc1ccc(C(=O)n2nc(-c3ccc(C)cc3)nc2N)cc1OC | -1.18% |
| CCOc1cc(C2C(C(=O)OC)=CN(C3CCCC3)C=C2C(=O)OC)cc(Br)c1O | 2.25% |
| CCCCOc1ccc(C(=O)NCC(=O)OCC(=O)N2CCN(S(=O)(=O)c3ccc(C)cc3C)CC2)cc1 | 7.56% (active) |
| COc1ccc2nc(Nc3nc4ccc(NC(C)=O)cc4s3)sc2c1 | 2.62% |
| O=C(O)c1ccc(NC(=O)c2cccs2)cc1 | -3% |
| COc1ccc(C(=O)Nc2ncc3c(n2)-c2ccccc2CC3)cc1 | -1.58% |
| Cc1ccc(-c2cc(C(=O)NCc3cn(C)nc3C)c3cc(Br)ccc3n2)cc1 | 5.13% (active) |
| Cc1cc(-c2cccs2)nc(-n2cccc2)n1 | -2.57% |
| O=C1N(c2ccc(Cl)cc2)C(c2ccc(Cl)cc2)N2CCCN12 (configuration not stated) | -0.59% |
| Cc1ccc2nc(NC(=O)C3CCN(S(=O)(=O)c4ccc5c(c4)oc(=O)n5C)CC3)sc2c1 | -1.18% |

| SMILES | activation |
| --- | --- |
| C=CCn1c(Oc2ccc(C(=O)OC)cc2)nc2c1c(=O)n(C)c(=O)n2C | 16.4% (active) |
| C/C(=N\N=C(N)N)c1ccc(Cl)cc1 | -2.59% |
| Cc1ccc(NC(=S)NCCN2CCOCC2)cc1 | -2.96% |
| COc1ccccc1C1CC(=O)n2c(nc(-c3ccccc3)c2-c2ccccc2)S1 (configuration not stated) | -1.18% |
| O=C(NCC1CCCO1)/C(=C/c1ccc(Cl)cc1)NC(=O)c1ccccc1 (configuration not stated) | -1.2% |
| COCCN(CCOC)S(=O)(=O)c1ccc(C(=O)Nc2nc3c(s2)CCc2ccccc2-3)cc1 | 12.8% (active) |
| CCOc1ccc(Br)cc1S(=O)(=O)Nc1ccc(C(=O)OC(C)C(=O)N(C)c2ccccc2)cc1 (configuration not stated) | -0.52% |
| COc1cc(/C=N\NC(=O)c2nonc2N)c(OC)cc1Br | -0.75% |
| COC(=O)c1cc2nc(-c3ccccc3)cc(C(F)(F)F)n2n1 | -0.55% |
| O=C(NC(=S)Nc1ccc(NC(=O)c2cccs2)cc1)c1ccc([N+](=O)[O-])cc1 | 13.8% (active) |
| O=C(Cc1cccs1)Nc1nnc(SCc2ccc(F)cc2)s1 | 1.11% |
| COc1cccc(/C=N/Nc2ncc(C(F)(F)F)cc2Cl)c1O | 0.04% |
| C=CCOc1nc2c(c(=O)n(C)c(=O)n2C)n1Cc1ccc(Cl)cc1Cl | 1.61% |
| CN(C)S(=O)(=O)c1cccc(NC(=S)N/N=C/C(=O)c2ccccc2)c1 | 0.25% |
| CSc1ccc(/C=C/C(=O)NC23CC4CC(CC(C4)C2)C3)cc1 | -1.84% |
| COc1cc(NC(=S)NCCSc2ccc(C)cc2)cc(OC)c1 | -1.5% |
| CCc1ccc(-c2cc(C(=O)NN3CCN(C)CC3)c3ccccc3n2)cc1 | 0.42% |
| O=C(Oc1ccccc1Cl)c1ccc(N2CCOCC2)c([N+](=O)[O-])c1 | -1.48% |
| N#Cc1ccccc1NC(=O)c1cccc(COc2ccc(Cl)cc2Cl)c1 | -1.81% |
| COCCNC(=S)N/N=C/c1c(C)[nH]c2ccccc12 | -0.61% |
| O=C(O)CCC(=O)N(Cc1cccs1)Cc1cccs1 | 0.14% |
| CCOc1ccccc1NC(=O)CCc1ccc(C)o1 | -0.84% |
| Nc1nc(SCC(=O)NNc2c(Cl)cc(Cl)cc2Cl)n[nH]1 | -0.67% |
